Data as given in PubChem BioAssay (NCI).
This is part of a sample that, as a whole, favours compounds with a hit. Of some 83,000 tested, about 20% had one in any assay.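 Plates (96-well) were seeded with cells, treated with compound at one concentration, and incubated for 48 hours before percent growth was determined.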 Unmarked numbers belong to inactive results. The source made the active and inactive calls. The calls were made as follows: active = growth percent below 10; inactive = the rest.

Experiments:
Experiment in all cases: NCI-60 one-dose screen, 48 h (100 = growth as untreated, 0 = no growth, -100 = all killed)
Conditions in all cases: 10 µM unless noted
BT-549 breast = system: BT-549 breast
MDA-MB-435 melanoma = system: MDA-MB-435 melanoma
SW-620 colon = system: SW-620 colon
MCF7 breast = system: MCF7 breast
HCT-116 colon = system: HCT-116 colon
HCC-2998 colon = system: HCC-2998 colon
KM12 colon = system: KM12 colon

Compound | growth (BT-549 breast) | growth (MDA-MB-435 melanoma) | growth (SW-620 colon) | growth (MCF7 breast) | growth (HCT-116 colon) | growth (HCC-2998 colon) | growth (KM12 colon)
CC(=O)OC(c1ccccc1)C1CCOC1=O (configuration not stated) | 120% | 96.3% | 102% | 102% | 101% | 97.2% | 106%
O=C1c2ccccc2C(=O)c2c1cc1c(c2[N+](=O)[O-])OCO1 | 15.8% | 56.3% | 7.14% (active) | 3.53% (active) | 1.94% (active) | -46.4% (active) | 0.869% (active)
Cc1ccc(-c2nc(N3CCNCC3)c3oc(-c4ccc(C)cc4)nc3n2)cc1 | 83.4% | -77.1% (active) | -69.3% (active) | -73.1% (active) | -39.4% (active) | 65.5% | -81.9% (active)
Cc1cccc(N2CCC(=O)NC2=S)c1 | 104% | 106% | 103% | 97.1% | 93.2% | 95.4% | 107%
N#CC1CCc2c(c(-c3ccc4nc(N)sc4c3)nc3ccc4[nH]ncc4c23)C1 (configuration not stated) | 65.5% | -2.8% (active) | 39.1% | 21.7% | 25.6% | 48.2% | 24.4%
COc1cc(-c2nc3c(ncc4ccc(=O)n(-c5ccccc5)c43)s2)cc(OC)c1OC | 61.8% | 81% | 89.4% | 55.1% | 79.6% | 85% | 79.3%
Cc1ccc(N2C(=O)CCC2=O)cc1 | 80.6% | – | 96.1% | 94.6% | 92.9% | 108% | 103%
CCN1CCN(c2cc(C)nc(N(CCNc3ccnc4cc(Cl)ccc34)Cc3ccc4c(c3)OCO4)n2)CC1 | 36.4% | -66.3% (active) | 0.855% (active) | -37.3% (active) | -23.2% (active) | -46% (active) | 5.74% (active)
O=C1/C(=C2\SC(=S)N(C3CC3)C2=O)SC(=S)N1C1CC1 | 97.5% | 103% | 98.4% | 91.6% | 100% | 102% | 101%
CN(CCC(=O)c1ccccc1)CCC(=O)c1ccccc1 | 79.7% | 102% | 99.8% | 70.2% | 93.3% | 93.3% | 98.7%
O=C(Nc1ncccc1OCc1ccccc1)NC1CCCCCC1 | 78.2% | 89% | 94.9% | 79.9% | 58.2% | – | 88.8%
COc1cccc(/C=C/C(=O)c2cccc(Nc3nc(Nc4ccccc4)nc(Nc4ccccc4)n3)c2)c1 | 99% | 91.4% | 40.5% | 21.9% | 12.8% | 21.6% | 62.8%
Cc1ccc2c(=O)cc(C(=O)Nc3sc4c(c3C(=O)NCc3cccnc3)CCCC4)oc2c1C | 107% | 101% | 101% | 96.8% | 109% | 106% | 97.1%
S=c1[nH]c(=S)c2c(-c3ccccc3)c(-c3ccccc3)oc2[nH]1 | 119% | 97.3% | 101% | 94.3% | 97.9% | 101% | 102%
CC1(C)NCCC[C@]2(C)[C@H]3CC[C@H]4[C@H]5[C@H](C(=O)/C=C/c6cccnc6)CCC[C@]5(CO)CC[C@@]4(C)[C@]3(C)CC[C@@H]12 | 88.2% | 70.8% | 7.51% (active) | 22.1% | 37.2% | 19.7% | 39.8%
O=C(Oc1ccc(CCl)cc1)c1ccccc1 | – | – | -49% (active) | -58.2% (active) | -84.7% (active) | -75% (active) | -79.1% (active)
Cc1cc(Nc2ccc(C(=O)N3CCCC3)cc2)nc(NCCCNc2ccnc3cc(Cl)ccc23)n1 | 84.6% | 79.6% | 95.9% | 51.6% | 54.5% | 80.9% | 87.4%
CN1CCN(Cc2ccc(NC(=O)c3cncc(C#Cc4cnc(N)c5ccc(F)cc45)c3)cc2C(F)(F)F)CC1 | 42% | 19.3% | -64.4% (active) | 13.2% | -90.9% (active) | 34.8% | 7.82% (active)
Cc1ccc(-c2nc(/C=C3/C(=O)Nc4ccc(F)cc43)c3ccccn23)cc1 | 111% | 86.7% | 44.3% | 35.5% | 55% | 95% | 81.7%

Compound | growth (BT-549 breast) | growth (MDA-MB-435 melanoma) | growth (SW-620 colon) | growth (MCF7 breast) | growth (HCT-116 colon) | growth (HCC-2998 colon) | growth (KM12 colon)
C=C(c1ccc(OC)c(/C=C/C(=O)c2ccc3c(c2)OCO3)c1)c1cc(OC)c(OC)c(OC)c1 | 12.7% | 23.2% | 5.67% (active) | 16.1% | 2.56% (active) | 9.86% (active) | 4.46% (active)
CC1=C2[C@@H](CC1)[C@]1(C)O[C@@](c3ccccc3)(C[C@H]1OC(=O)CO)[C@H]2OC(=O)/C=C/c1ccccc1 | 0.952% (active) | -80.7% (active) | 104% | 78.6% | 86.2% | 93.2% | 88.4%
C/C(=N\O)[C@@H]1CC[C@]2(CO)CC[C@]3(C)[C@H](CC[C@@H]4[C@@]5(C)CCCNC(C)(C)[C@@H]5CC[C@]43C)[C@@H]12 | 90.5% | 79.5% | 88.5% | 50.9% | 76.5% | 103% | 83.6%
CCN1C(=O)N(CC)C2Nn3c(s/c(=C\c4ccccc4Br)c3=O)=NC21 (configuration not stated) | 19% | -62.1% (active) | 17.4% | 16.7% | 11.2% | 24.4% | 7.48% (active)
COc1ccc(-c2nc(/C=C3\C(=O)N(C)c4ccccc43)c3ccccn23)cc1 | 104% | 104% | 84.7% | 61.9% | 56.5% | 102% | 93.7%
COc1ccc(-c2nc(-c3cn(C)c4ncccc34)cs2)cc1 | -30.1% [100 µM] (active) | -43.6% [100 µM] (active) | 10.8% [100 µM] | -17.8% [100 µM] (active) | -75.3% [100 µM] (active) | -9.69% [100 µM] (active) | 3.74% [100 µM] (active)
Cc1ccnc(Nc2ccc([N+](=O)[O-])c(NCCN3CCOCC3)n2)c1 | 18.6% | -20.5% (active) | 27.9% | 21% | -12.9% (active) | 14.4% | 5.83% (active)
Cc1cccc[n+]1C1c2ccccc2-c2ccccc21 | 86.8% | 102% | 103% | 95.1% | 78.5% | 105% | 101%
O=C(Cc1ccc(NC(=O)c2cccc(Cl)c2)cc1)NCc1ccccc1 | 61% | -30.1% (active) | 25.3% | 22.1% | 25.3% | – | 24.8%
N=C(N)c1ccc(-c2ccc(-c3cc(Cl)cc(Cl)c3)s2)nc1 | 97.5% | 44.6% | -59.2% (active) | -47% (active) | -73.6% (active) | 28.1% | -75.3% (active)
COc1ccc(/C(C)=C(\c2ccc(Cl)cc2)c2ccc(OCCN3CCCCC3)cc2)cc1 | 73.1% | 58% | 24.5% | 20.3% | 31.9% | 91.3% | 25.7%
CCN1C(=O)N(CC)C2C1NN=c1s/c(=C\c3ccc[nH]3)c(=O)n12 (configuration not stated) | 51.2% | -57% (active) | 16.9% | 17.6% | 17% | 33.1% | 8.23% (active)
Oc1c(CN2CCC(N3CCCCC3)CC2)cc(Cc2cc(CN3CCC(N4CCCCC4)CC3)c(O)c3ncccc23)c2cccnc12 | – | -13.1% (active) | 29.1% | 6.62% (active) | 13% | 32.9% | 21.7%
C=CCn1c(SCC(=O)Nc2ccc(/C(C)=N/O)cc2)nnc1-c1cc(-c2ccc(S(N)(=O)=O)cc2)nc2ccccc12 | 58.8% | 67.3% | 84.2% | 43.3% | 77.7% | 101% | 86.5%
CN(Cc1cc(Br)cc(Br)c1O)Cc1cc(Br)cc(Br)c1O | 57.8% | 52.6% | 24.5% | 17.7% | 7.44% (active) | 38.7% | 42.5%
O=C(NC1CC(F)C1)c1cc2cccnc2n1-c1ccc(Cl)c(Cl)c1 (configuration not stated) | 101% | 119% | 98.4% | 98.3% | 94.7% | 104% | 98.5%
O=C(CN1CCCCCC1)Nc1nc2ccc(NCc3ccc(Cl)cc3)cc2s1 | 92.6% | 100% | 97.9% | 84.9% | 75.8% | 114% | –
O=C1Nc2c(C(=O)O)cccc2/C1=N/c1n[nH]c(=S)s1 | 116% | 88.4% | 88.1% | 80.8% | 96.2% | 103% | 75.4%
